This passage reports inhibition results from PubChem BioAssay.

Active and inactive are the calls of the source. No rule for the calls is given here.

As usually defined, the inhibition is the share of the control response that was lost under treatment.

Chain of Pantothenate synthetase (Mycobacterium tuberculosis (strain ATCC 25618 / H37Rv)) (P9WIL5 whole entry, looked up): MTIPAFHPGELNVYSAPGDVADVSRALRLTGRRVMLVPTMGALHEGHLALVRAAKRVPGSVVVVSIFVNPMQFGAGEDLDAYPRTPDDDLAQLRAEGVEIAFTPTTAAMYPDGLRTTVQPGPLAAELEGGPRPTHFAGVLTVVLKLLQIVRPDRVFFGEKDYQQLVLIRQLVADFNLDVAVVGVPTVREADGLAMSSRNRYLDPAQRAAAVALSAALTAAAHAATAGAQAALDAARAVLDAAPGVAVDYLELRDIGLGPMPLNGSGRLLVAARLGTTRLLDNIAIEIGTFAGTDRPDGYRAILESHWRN

This test concerns the target Pantothenate synthetase (Mycobacterium tuberculosis (strain ATCC 25618 / H37Rv)) (UniProt P9WIL5). The experiment in a line: Recombinant Mtb pantothenate synthetase (PanC) inhibitors, coupled enzyme, confirmatory (AID 375).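 Also: 0% = full reaction with vehicle and 100% = no enzyme background.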 As to conditions: coupled enzyme assay; at 10 µM, active compounds read high.
Turning to `COCCn1nnnc1C(c1cc2cc(OC)ccc2[nH]c1=O)N1CCC(Cc2ccccc2)CC1` (configuration not stated), the inhibition is 3% (inactive).
With `Cc1cccc(NC(=O)c2cc3ccccc3o2)c1`, the inhibition is 5% (inactive).
In the case of `Cc1ccc(S(=O)(=O)N(C)CC(=O)NC2CC(C)(C)NC(C)(C)C2)cc1`, the inhibition is 0% (inactive).
The value for `CC(CCc1ccccc1)NC(=O)C1CCN(S(=O)(=O)c2cnc[nH]2)CC1` (configuration not stated) was 4% (inactive); that for `CCN(CC)C(=O)COC(=O)c1ccc(O)cc1` was 0% (inactive); that for `CN1CCN(CC#CCC(O)(c2ccccc2)C2CCCC2)CC1` (configuration not stated) was 0% (inactive).
With `Cc1[nH]c(=O)[nH]c(=O)c1S(=O)(=O)N1CCN(c2cccc(Cl)c2)CC1`, the inhibition is 1% (inactive).
The value for `CCOc1ccc2nc(SCC(=O)Nc3ncccn3)[nH]c2c1` was 0% (inactive); that for `CCOC(=O)c1sc(NC(=O)CSc2nnnn2-c2ccccc2)c(C(=O)OCC)c1C` was 0% (inactive).
Take `COc1ccc(CCNC(=O)C2CCN(C(=O)N(C)C)CC2)cc1OC`: the inhibition was 0% (inactive).
The value for `CC(=O)NC1CC2CCCC(C1)N2CC(=O)Nc1ccccc1` (configuration not stated) was 3% (inactive); that for `Cc1ccc(CNC(=O)C2CCN(S(=O)(=O)c3cccs3)CC2)o1` was 0% (inactive).
For `O=C1c2ccccc2C(O)(Cc2ccccc2)N1Cc1ccco1` (configuration not stated), the inhibition is 2% (inactive).
The value for `CCOC(=O)C1CCN(c2nc3ccccc3nc2C(C#N)C(=O)OCCOC)CC1` (configuration not stated) was 0% (inactive); that for `CCNC(=O)CC1C(=O)N(c2ccccc2)C(=O)N1Cc1ccc(OC)cc1` (configuration not stated) was 0% (inactive).
For `CC1Cc2ccccc2N1C(=O)c1cccnc1` (configuration not stated), the inhibition is 0% (inactive).
Consider `O=C(NCc1ccco1)c1ccc2c(=O)n(CC3CCCO3)c(=S)[nH]c2c1` (configuration not stated), for which the inhibition is 3% (inactive).
